# Records with an inconclusive call do not appear. Calls of active or inactive are those of the source. The call rests on the fitted dose curve; in most records, active means well fitted curve in the direction sought with a large enough effect; inconclusive means small, poorly fitted or top-dose-only effect, or another doubt; inactive means no such curve, though single readings can be large; an effect the other way counts as inactive or inconclusive.
# Legend:
# [1] = Quantitative High-Throughput drug screen in 47 multiple myeloma cell lines against the NCATS MIPE library collection: Delta47_JCRB cell viability assay (AID 1918925; further: nearly all actives have a fitted effect of over 45% in size)
# How it was run: (§1)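 CellTiter-Glo luminescence (ATP) after 48 h compound exposure, 37C/5% CO2; 500 cells/well; MIPE 4.0 approved/investigational drugs pinned in; DMSO = 100%, media only = 0% viability.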
# [2] = Quantitative High-Throughput drug screen in 47 multiple myeloma cell lines against the NCATS MIPE library collection: ARP1_JJKsccF8 cell viability assay (AID 1918928; further: nearly all actives have a fitted effect of over 40% in size)
# How it was run: (§2)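 Myeloma cells at 500 per well in 1536-well format treated with MIPE 4.0 library by pin transfer for 48 h at 37C, 5% CO2. Viability from ATP luminescence (CellTiter-Glo), normalized to DMSO (100%) and media-only (0%) wells.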
# [3] = Quantitative High-Throughput drug screen in 47 multiple myeloma cell lines against the NCATS MIPE library collection: JIM3_ECACC cell viability assay (AID 1918963; further: nearly all actives have a fitted effect of over 35% in size)
# How it was run: (§3)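 Primary qHTS used for cherry-picking: cells at 500/well, library compounds for 48 h (37C, 5% CO2), luminescent ATP assay.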
# [4] = Quantitative High-Throughput drug screen in 47 multiple myeloma cell lines against the NCATS MIPE library collection: INA6_PLB cell viability assay (AID 1918965; further: nearly all actives have a fitted effect of over 55% in size)
# How it was run: (§4)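 We plated 500 myeloma cells per well, pinned in MIPE 4.0 compounds, and incubated for 48 hours at 37C. ATP was then quantified with CellTiter-Glo, with DMSO and media-only wells defining 100% and 0%.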
# [5] = Quantitative High-Throughput drug screen in 47 multiple myeloma cell lines against the NCATS MIPE library collection: JJN3_DSMZ cell viability assay (AID 1918966; further: nearly all actives have a fitted effect of over 50% in size)
# How it was run: as §1
# [6] = Quantitative High-Throughput drug screen in 47 multiple myeloma cell lines against the NCATS MIPE library collection: Karpas25_ECACC cell viability assay (AID 1918968; further: nearly all actives have a fitted effect of over 35% in size)
# How it was run: as §1
# [7] = Quantitative High-Throughput drug screen in 47 multiple myeloma cell lines against the NCATS MIPE library collection: EJM_DSMZ cell viability assay (AID 1918926; further: nearly all actives have a fitted effect of over 30% in size)
# How it was run: as §1
# [8] = Quantitative High-Throughput drug screen in 47 multiple myeloma cell lines against the NCATS MIPE library collection: AMO1_DSMZ cell viability assay (AID 1918927; further: nearly all actives have a fitted effect of over 30% in size)
# How it was run: as §1
# [9] = Quantitative High-Throughput drug screen in 47 multiple myeloma cell lines against the NCATS MIPE library collection: Karpas620_DSMZ cell viability assay (AID 1918959); further: nearly all actives have a fitted effect of over 30% in size
# How it was run: as §3
# [10] = Quantitative High-Throughput drug screen in 47 multiple myeloma cell lines against the NCATS MIPE library collection: KMM1_JCRB cell viability assay (AID 1918960); further: nearly all actives have a fitted effect of over 30% in size
# How it was run: as §2
# [11] = Quantitative High-Throughput drug screen in 47 multiple myeloma cell lines against the NCATS MIPE library collection: KMS27_JCRB cell viability assay (AID 1918970); conditions: KMS27 myeloma cells, CellTiter-Glo ATP viability, 48 h; viability (% of DMSO): at 45.8 µM (top of the series); further: nearly all actives have a fitted effect of over 30% in size
# How it was run: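 KMS27_JCRB myeloma cells, 500 per well, exposed 48 h at 37 C, 5% CO2 to MIPE 4.0 compounds. Viability from ATP by CellTiter-Glo luminescence, normalized to DMSO (100%) and medium-only (0%) wells.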
# [12] = Quantitative High-Throughput drug screen in 47 multiple myeloma cell lines against the NCATS MIPE library collection: ARD_JJKsccE7 cell viability assay (AID 1918929)
# How it was run: as §1
# [13] = Quantitative High-Throughput drug screen in 47 multiple myeloma cell lines against the NCATS MIPE library collection: H1112_PLB cell viability assay (AID 1918967; further: nearly all actives have a fitted effect of over 30% in size)
# How it was run: as §1
# [14] = Quantitative High-Throughput drug screen in 47 multiple myeloma cell lines against the NCATS MIPE library collection: JIM1_ECACC cell viability assay (AID 1918964)
# How it was run: as §1
# [15] = Quantitative High-Throughput drug screen in 47 multiple myeloma cell lines against the NCATS MIPE library collection: Karpas417_ECACC cell viability assay (AID 1918961); conditions: Karpas417 myeloma viability, CellTiter-Glo ATP luminescence, 48 h; viability (% of DMSO): at 45.8 µM (top of the series)
# How it was run: as §4
# [16] = Quantitative High-Throughput drug screen in 47 multiple myeloma cell lines against the NCATS MIPE library collection: KHM11_PLB cell viability assay (AID 1918962); further: nearly all actives have a fitted effect of over 35% in size
# How it was run: as §3
# Potency means the concentration at half of the fitted maximal effect.
Structure (SMILES),Potency [1],Potency [2],Potency [3],Potency [4],Potency [5],Potency [6],Potency [7],Potency [8],Potency [9],Potency [10],Potency [11],Potency [12],Potency [13],Potency [14],Potency [15],Potency [16]
COc1cc2c(cc1Cc1cccc(Cl)c1F)c(=O)c(C(=O)O)cn2[C@H](CO)C(C)C,20.9 µM (active),16.6 µM (active),20.9 µM (active),13.2 µM (active),16.6 µM (active),14.8 µM (active),,,,,,,,,,
Cc1cc(NC(=O)Nc2ccc(N(C)C)cc2)c2cc(F)cc(F)c2n1,,,inactive,,,3.72 µM (active),inactive,inactive,inactive,inactive,inactive,,,,,
CCCCN(CCCC)CC(O)c1cc(Cl)cc2c1-c1ccc(Cl)cc1C2=Cc1ccc(Cl)cc1 (centres undefined),,,,18.7 µM (active),18.7 µM (active),23.5 µM (active),16.6 µM (active),inactive,inactive,,,inactive,26.4 µM (active),,,
Oc1ccc(C=Cc2cc(O)cc(O)c2)cc1,,13.2 µM (active),,16.6 µM (active),,18.7 µM (active),inactive,inactive,inactive,inactive,inactive,inactive,,inactive,,
Cn1cc(-c2ccc3nnc(Sc4ccc5ncccc5c4)n3n2)cn1,0.469 µM (active),,inactive,,,,,,1.18 µM (active),,,,inactive,,,
CC(C)Oc1cc(Nc2nc(N[C@@H](C)c3ccc(F)cn3)ncc2Cl)[nH]n1,,,8.33 µM (active),7.43 µM (active),20.9 µM (active),10.5 µM (active),20.9 µM (active),18.7 µM (active),,16.6 µM (active),20.9 µM (active),14.8 µM (active),,20.9 µM (active),2.64 µM (active),10.5 µM (active)
CC(=O)N1CCN(c2ccc(OCc3nn(C)c(C)c3-c3cccc4c(CCCOc5cc(C)c(Cl)c(C)c5)c(C(=O)O)n(Cc5cccnc5)c34)cc2)CC1,,,,1.66 µM (active),,3.32 µM (active),20.9 µM (active),6.62 µM (active),26.4 µM (active),,8.33 µM (active),20.9 µM (active),7.43 µM (active),,,
O=C(c1ccc(C=Cc2n[nH]c3ccccc23)cc1)N1CCNCC1,3.32 µM (active),13.2 µM (active),2.64 µM (active),3.32 µM (active),,3.72 µM (active),,,,5.26 µM (active),,1.32 µM (active),,3.72 µM (active),,0.833 µM (active)
C[C@H](CCC(=O)O)[C@H]1CC[C@H]2[C@H]3[C@@H](CC[C@]12C)[C@@]1(C)CC[C@@H](O)C[C@H]1C[C@@H]3O,,1.48 µM (active),inactive,inactive,,,inactive,,,,20.9 µM (active),,,,,
COC(=O)Nc1ccc(-c2nc(N3CCOCC3)c3cnn(C4CCN(C(=O)OC)CC4)c3n2)cc1,,0.662 µM (active),0.264 µM (active),0.0935 µM (active),0.935 µM (active),0.0187 µM (active),6.62 µM (active),,,0.469 µM (active),0.0833 µM (active),0.526 µM (active),0.0662 µM (active),,0.059 µM (active),
Nc1ccn([C@@H]2O[C@H](CO)[C@@H](O)[C@H]2O)c(=O)n1,,,inactive,,,,inactive,,,inactive,,inactive,,,,
C=CC[N+]1([C@H]2C[C@H]3[C@@H]4CC[C@H]5C[C@H](O)[C@@H](N6CCOCC6)C[C@]5(C)[C@@H]4CC[C@]3(C)[C@H]2OC(C)=O)CCCC1,inactive,,inactive,inactive,0.0053 µM (active),,,,inactive,inactive,inactive,inactive,inactive,,inactive,inactive
CCC(=O)NCC[C@@H]1CCc2ccc3c(c21)CCO3,,,13.2 µM (active),,,13.2 µM (active),inactive,inactive,inactive,inactive,,inactive,,,,
CN(C)CC[C@H](CSc1ccccc1)Nc1ccc(S(=O)(=O)NC(=O)c2ccc(N3CCN(Cc4ccccc4-c4ccc(Cl)cc4)CC3)cc2)cc1[N+](=O)[O-],,13.2 µM (active),,18.7 µM (active),8.33 µM (active),1.48 µM (active),5.9 µM (active),,0.0662 µM (active),4.69 µM (active),0.0187 µM (active),,0.0743 µM (active),1.48 µM (active),0.0935 µM (active),5.26 µM (active)
Nc1ncnc2c1ncn2[C@@H]1O[C@H](CO)[C@@H](O)[C@@H]1O,,23.5 µM (active),inactive,3.32 µM (active),,5.26 µM (active),inactive,1.87 µM (active),5.26 µM (active),1.32 µM (active),,2.64 µM (active),inactive,7.43 µM (active),0.118 µM (active),
Cc1cc2nc3c(=O)[nH]c(=O)nc-3n(CC(O)C(O)C(O)CO)c2cc1C (centres undefined),,4.69 µM (active),inactive,inactive,2.64 µM (active),inactive,1.18 µM (active),,,,,,inactive,,,
Cc1nn(Cc2ccccc2Cl)c(C)c1CN(C)CC(O)COc1ccc(Cl)cc1 (centres undefined),18.7 µM (active),,18.7 µM (active),20.9 µM (active),,20.9 µM (active),,inactive,,5.9 µM (active),,,,,,

# From PubChem BioAssay (NCATS)
